# Source: PubChem BioAssay AID772 (SRMLSC, 2007)
# In all, about 3,300 compounds went through this assay and about 20 (0.6%) were called active. This is one part of a sample in which actives are shown more often than they occur.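 Rule for the calls: active = growth inhibition above 90%, meaning viable cell count cut by more than 90% versus vehicle controls; inactive = growth inhibition below 90%.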
# Assay: HT29 colon tumor cell growth inhibition, primary screen, imaging, high content imaging, 72 h, CellTiter-Glo (AID 772);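 for condensed nuclei: condensed means nuclear area below control median minus 1.5 SD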
# Conditions: HCS imaging cell count, at 10 µM, stronger effect = higher value; for condensed nuclei: measured here: percent cells with condensed nuclei
# [1] = measured here: ATP CellTiter-Glo viability
Structure (SMILES),growth inhibition,growth inhibition [1] [%],condensed nuclei [%]
CC(C)CC(NC(=O)OC(C)(C)C)C(=O)NCc1ccccc1 (centres undefined),9.38% (inactive),-13,1.7
Cn1c(SCC(=O)NCc2ccccc2)nc2ccccc21,59.6% (inactive),2.57,4.29
COc1cccc2c(=O)c(SC(F)(F)C(F)C(F)(F)F)c(C)[nH]c12 (centres undefined),94% (active),65.5,36.9
CCN(CC)C(=O)CSc1nc2ccccc2c(=O)n1CC1CCCCC1,65.6% (inactive),31.7,18.9
C=CCNc1nc(-c2ccc(O)c(C(N)=O)c2)cs1,-5% (inactive),38.5,8.5
c1ccc2c(c1)[nH]c1c(N3CCSCC3)ncnc12,57.2% (inactive),14.5,5.16
N#Cc1nc(COc2ccc(Br)cc2)oc1N1CCCC1,31.9% (inactive),-4.22,13.2
COc1cccc(-c2nnc3sc(-c4ccc(Cl)cc4)nn23)c1,-127% (inactive),-46.5,8.69
COCCCNC(=O)C(C#N)c1nc2ccccc2nc1N1CCN(Cc2ccccc2)CC1 (centres undefined),0% (inactive),11.6,4.88
Cc1ccc2[nH]c3c(N4CCOCC4)ncnc3c2c1,-53.8% (inactive),-45.3,5.07
CCOc1ccc(-c2nc(C#N)c(N3CCN(CC)CC3)o2)cc1,33.8% (inactive),-1.72,5.03
O=C(CN1C(=O)c2ccccc2S1(=O)=O)NCCSCc1ccco1,36.4% (inactive),6.94,3.38
Fc1ccc2[nH]c3c(N4CCN(Cc5ccc6c(c5)OCO6)CC4)ncnc3c2c1,92% (active),96.7,24.5
CC[N+](C)(CC)CCOC(=O)C(O)(c1ccccc1)C1CCCCC1 (centres undefined),-74.7% (inactive),-22.9,4.12
CCOC(=O)c1c(C)n(C)c2ccc(O)c(S(=O)(=O)c3ccccc3)c12,0.86% (inactive),-12.9,2.84
CCOC(=O)c1c(C)n(C)c2ccc(OC)c(NC(=O)CCN3CCSCC3)c12,-24% (inactive),-19.5,1.98
c1ccc(Cc2nn[nH]n2)cc1,14.9% (inactive),-16.9,4.71
N#Cc1c(N)nc(SCc2ccccn2)c(C#N)c1-c1cccs1,63.2% (inactive),42.6,5.56
Cc1ccc(N2C(=O)C3ON(c4ccccc4)C(c4ccncc4)C3C2=O)c(C)c1 (centres undefined),10.2% (inactive),1.38,8.14
CCOc1cccc(-c2nnc3sc(-c4ccco4)nn23)c1,-51.8% (inactive),-46.9,2.36
CCOC(=O)C1=C(N)n2c(s/c(=C\c3ccco3)c2=O)=C(C(=O)OC(C)C)C1c1ccco1 (centres undefined),50% (inactive),-8.27,23.3
CNc1nc(C)c(C#N)cc1C(C)=O,82.9% (inactive),37.9,1.85
Fc1ccc(C2C3=C(Nc4ncnn42)c2ccccc2OC3c2ccncc2)cc1 (centres undefined),61.8% (inactive),20.5,17.7
Cc1nnc(C)n1/N=C/c1cccn1C,-26.9% (inactive),-16.7,2.68
COC(=O)c1ccccc1NC(=O)CSc1nnc(-c2ccncc2)o1,11.7% (inactive),-27.3,4.89

Structure (SMILES),growth inhibition,growth inhibition [1] [%],condensed nuclei [%]
CN(C)CC(O)COc1cccc(OCC(O)CN(C)C)c1 (centres undefined),-49% (inactive),-41,5.18
Cc1cc(=O)oc(C)c1C(=O)NCCNC(=O)c1c(C)cc(=O)oc1C,5.17% (inactive),-5.21,2.08
Cc1ccc2[nH]c3c(N4CCN(Cc5ccccc5)CC4)ncnc3c2c1,50.9% (inactive),7.07,2.3
CC(C)CCNc1nc2c(cc1C#N)COC(C)(C)C2,12.7% (inactive),2.37,1.81
COC(=O)C(NC(=O)c1ccccc1)(Nc1nccs1)C(F)(F)F (centres undefined),60.8% (inactive),20.8,9.01
Cc1nc(Sc2cccn2C)c(C(F)(F)F)c(=O)[nH]1,26% (inactive),-42.6,1.74
Clc1ccc2[nH]c3c(NCCCN4CCOCC4)ncnc3c2c1,88.5% (inactive),96.8,45.3
Cc1ccc(OCc2nnc(NC(=O)c3ccco3)s2)c(C)c1,-8.86% (inactive),-6.84,11.2
CCc1[nH]c(=O)c(C#N)c2c1CSC(C)(C)C2,9.49% (inactive),-3.16,4.45
Cc1ccc2[nH]c3c(N4CCCCCC4)ncnc3c2c1,96.5% (active),96,39.6
CC(C)(C)C1=Nn2c(nnc2-c2ccccn2)SC1,-24.5% (inactive),-54.2,2.89
Clc1ccccc1-c1nn2c(-c3ccccn3)nnc2s1,-1.22% (inactive),21.5,15.7
COc1cccc(OC)c1OCCN1CCN(C(=O)c2ccco2)CC1,18.1% (inactive),7.71,3.57
CCN(CC)c1ccc2cc(C(=O)Nc3ccccn3)c(=O)oc2c1,12.7% (inactive),-23.3,5.56
Cc1cccn2c(=O)c3cc(C#N)c(=N)n(Cc4ccncc4)c3nc12,10.6% (inactive),-4.36,5.14
Cc1cc(=O)oc(C)c1C(=O)NCCC1=CCCCC1,26.9% (inactive),32.2,17.3
COc1cc2nc(N3CCN(C(=O)c4ccco4)CC3)nc(N)c2cc1OC,94.7% (active),67.4,30.2
CC1CCN(c2oc(-c3ccccc3Cl)nc2C#N)CC1,39.9% (inactive),-1.14,4.72
COc1ccc(CSc2nnc3n(C)c(=O)c4c5c(sc4n23)CCCC5)cc1,-75.3% (inactive),-39.3,2.4
CC1(C)CC(=O)C2=C(C1)OC(N)=C(C#N)C2C1C=CCCC1 (centres undefined),59.5% (inactive),32.2,3.5
COC(=O)CC1SC(=O)NC1=O (centres undefined),-1.44% (inactive),-13,4.51
COc1ccc(C2CC(=O)c3sc(N)nc3C2)cc1 (centres undefined),57.6% (inactive),22.2,1.99
CCOC(=O)c1ccc(N=Cc2nc(-c3ccccc3)oc2OC(C)=O)cc1,6.56% (inactive),-17.5,12.1
CCCCc1c(C)c2ccc(OCC(C)=O)cc2oc1=O,-30.8% (inactive),-58.8,2.85
Cc1ccccc1C(=O)c1ccc2c(c1)n(C)c(=O)n2C,-2.53% (inactive),-7.19,3.03

Structure (SMILES),growth inhibition,growth inhibition [1] [%],condensed nuclei [%]
N#CC1=C(C=Nc2ccccc2O)CCC1,2.22% (inactive),-3.16,1.93
Cn1cc(Cl)nc1C(O)c1ccccc1 (centres undefined),-111% (inactive),-43.7,2.87
COc1ccc(CNc2oc(COc3ccc(Cl)cc3)nc2C#N)cc1,59% (inactive),54.4,24.8
COn1c(SC2CCCCC2)nc2ccccc2c1=O,52.3% (inactive),29.2,12.3
O=C(O)c1nsc(Cl)c1Cl,-41.6% (inactive),-55.8,1.81
CCN(CC)CCN1C(=O)C(O)=C(C(=O)c2cccs2)C1c1ccccn1 (centres undefined),-42% (inactive),-45.7,3.64
COc1ccc2[nH]c3c(N4CCN(Cc5ccc6c(c5)OCO6)CC4)ncnc3c2c1,20.7% (inactive),21,1.08
COCCCn1c2nc3ccccc3nc2c2c(=O)n(-c3ccccc3OC)c(C)nc21,-36.8% (inactive),-45.7,1.23
CCOC(=O)CSc1nnc2n(Cc3ccccc3)c(=O)c3c4c(sc3n12)CCC4,17.8% (inactive),-5.86,16.9
CCOc1ccc2nc(NC(NC(C)=O)(C(=O)OC)C(F)(F)F)sc2c1 (centres undefined),-16.9% (inactive),18.6,3.93
O=C1[C@@H]2[C@H](C(=O)N1n1cnnc1)[C@H]1C=C[C@@H]2C1,-36.7% (inactive),4.74,7.85
Cn1c(OCc2ccco2)nc2c1c(=O)n(Cc1ccc(Cl)c(Cl)c1)c(=O)n2C,-4.69% (inactive),-10,6.05
CCOC(=O)CC(=O)CSc1nc2c(cc1C#N)CCCCCC2,-4.76% (inactive),-61.7,6.69
CC(=O)C1=C(NC(=O)c2ccccc2F)C[C@@H]2[C@H]1C2(C)C,-1.88% (inactive),-28.5,2.19
N#CC(C(=O)NC1CCCCC1)c1nc2ccccc2nc1N1CCN(c2ccccc2F)CC1 (centres undefined),-45.2% (inactive),-45.5,1.44
COc1ccc2[nH]c(C)c(C(=O)CN3CCN(C(=O)c4ccco4)CC3)c2c1,-20.9% (inactive),-49.5,3.46
CC1(C)Cc2c(sc3nc(SCC#N)n(C4CCCCC4)c(=O)c23)CO1,25.6% (inactive),23.5,3.8
CCN(CC)CCOC(=O)c1c(C)n(C)c2ccc(OC)cc12,-57.1% (inactive),-23,3.82
CC1(c2ccco2)NC(=O)NC1=O (centres undefined),16.9% (inactive),7.41,12.6
Cc1[nH]c2ccc(F)cc2c(=O)c1SC(F)(F)C(F)C(F)(F)F (centres undefined),-7.36% (inactive),-57.2,1.61
Cc1cccc(OCC(=O)N2CCC(N3CCCCCC3)CC2)c1,-20.3% (inactive),-10.7,13.8
COC(=O)C1=C(C)N=C2SC(C)C(=O)N2C1/C=C/c1ccccc1OC (centres undefined),-57.1% (inactive),-59.2,1.79
N#C/C(=N\O)c1nc(-c2ccccc2)cs1,-131% (inactive),-49.8,3.16
